# Screening results from PubChem.
# RXFP1 ag: agonists of human relaxin receptor RXFP1. HEK293T-RXFP1 cAMP TR-FRET, 30 min; response scale: percent of porcine relaxin response, buffer zero. Potency, µM (highest dose often 57.5 µM), inactives show at the top dose activation, hits mostly activators. hit rate 0.3% among 370,000. AID 2676; active = well fitted activation curve with a large enough effect; inconclusive = small, poorly fitted or top-dose-only effect; also: potency is read from the fitted curve at half-maximal effect; % is scaled to controls: 0 for no effect and ±100 for the full control effect; nearly all actives have a fitted effect of over 60% in size
# Target sequence (Q9HBX9 whole entry, looked up): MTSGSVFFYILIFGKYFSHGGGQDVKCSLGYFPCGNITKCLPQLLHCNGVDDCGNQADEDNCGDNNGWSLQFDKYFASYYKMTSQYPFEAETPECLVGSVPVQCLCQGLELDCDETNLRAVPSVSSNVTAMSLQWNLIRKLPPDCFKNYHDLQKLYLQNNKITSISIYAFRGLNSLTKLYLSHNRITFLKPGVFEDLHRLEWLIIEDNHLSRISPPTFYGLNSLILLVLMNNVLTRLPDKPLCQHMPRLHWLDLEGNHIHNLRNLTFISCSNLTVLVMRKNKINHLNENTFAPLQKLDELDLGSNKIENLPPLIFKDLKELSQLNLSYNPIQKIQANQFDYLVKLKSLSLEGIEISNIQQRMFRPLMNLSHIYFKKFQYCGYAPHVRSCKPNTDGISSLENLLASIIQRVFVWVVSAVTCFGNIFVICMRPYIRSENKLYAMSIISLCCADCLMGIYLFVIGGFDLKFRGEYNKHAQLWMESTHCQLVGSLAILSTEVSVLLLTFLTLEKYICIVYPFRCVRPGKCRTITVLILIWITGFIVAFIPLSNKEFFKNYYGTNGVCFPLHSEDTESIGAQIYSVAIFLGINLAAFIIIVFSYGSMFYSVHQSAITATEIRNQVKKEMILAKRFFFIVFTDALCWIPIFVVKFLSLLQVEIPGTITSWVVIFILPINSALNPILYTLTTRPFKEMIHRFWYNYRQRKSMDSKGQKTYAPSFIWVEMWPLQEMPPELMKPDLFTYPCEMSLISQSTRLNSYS
#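 HEK293T cells stably expressing RXFP1 were pretreated with the PDE4 inhibitor Ro 20174, exposed to compounds for 30 min at 37C, lysed, and cAMP was read by TR-FRET. Data normalized to buffer (basal) and 29 nM porcine relaxin (100%).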
# RXFP1 antag: antagonists of human relaxin receptor RXFP1 | hit rate 0.59% among 350,000 | HEK293-RXFP1, relaxin-stimulated cAMP HTRF, 30 min; stronger effect = lower value | AID 1259400 | activity change, negative = inhibition, % at 57.5 µM;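 active = activity change of -60% or lower, but not beyond a set lower limit; inconclusive = change between -60% and -40%, or beyond the set limit; inactive = change above -40%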; also: % is scaled to controls: 0 for no effect and ±100 for the full control effect
# gsp antag: gsp mutant antagonism; gsp-mutant cells, cAMP HTRF, 30 min; Potency, µM (doses to about 76.9 µM), for the others: top-dose activity change, negative = inhibition, actives largely listed as inhibitors; hit rate 0.4% among 340,000; calls by dose curve; cell line not stated here;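 also: intracellular cAMP measured with PDE inhibitor Ro 20-1724 present during compound exposure; potency is read from the fitted curve at half-maximal effect; % is scaled to controls: 0 for no effect and ±100 for the full control effect; nearly all actives have a fitted effect of over 65% in size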
#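 G418-selected cells were plated in DMEM/10% FBS for 16-24 h at 37C, then treated with compounds plus the PDE inhibitor […] (300 uM solution added) for 30 min at 37C. Intracellular cAMP was measured by HTRF after 30 min lysis at room temperature.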
# pAkt inh: blocks phosphorylation of Akt; Neuro2A IGF-stimulated pAkt S473 HTRF, 20 min; stronger effect = lower value; activity change, % for hits at 50 µM; AID 651550; hit rate 0.32% among 360,000; in the data active = activity change below about -80%; inconclusive = mostly about -51% to -80%; also: % is scaled to controls: 0 for no effect and ±100 for the full control effect
#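 Single-point screen (50 µM final compound) in Neuro2A cells stimulated 20 min with 6 nM IGF at 37 deg C. After lysis, Ser473-phosphorylated Akt read by HTRF (ex 330 nm, em 615/665 nm) as the 665/615 ratio.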
# gsp ag: gsp mutant agonism | gsp mutant cells, cAMP HTRF, 30 min | Potency, µM (titrated, usually from 76.9 µM), inactives show at the highest dose activation (cAMP increase), most hits filed as activators | hit rate 0.13% among 340,000 | AID 624287; active = well fitted activation curve with a large enough effect; inconclusive = small, poorly fitted or top-dose-only effect, or another doubt; inactive = no such curve, though single readings can be large or run the other way; cell line not stated here;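 also: phosphodiesterase inhibitor Ro 20-1724 added with compounds to block cAMP breakdown; potency is read from the fitted curve at half-maximal effect; nearly all actives have a fitted effect of over 60% in size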
#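 Cells stably selected in G418 were plated at 2000/well, grown 16-24 hr, then given compounds in DMSO with the PDE inhibitor […] (300 uM solution added) for 30 min at 37C; cAMP was read by HTRF.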
# ClpP mod: qHTS Assay for Activators of ClpP. AID 651965, 2013. Potency, µM (doses to about 57.5 µM), for inactives: at the highest dose activity change, negative = active. hit rate 1.9% among 340,000. ATP-dependent Clp protease proteolytic subunit (Bacillus subtilis (strain 168)), P80244. purified B. subtilis ClpP, FRET peptide cleavage, 20 min; active = well fitted falling curve with a large enough effect; inconclusive = small, poorly fitted or top-dose-only effect; inactive = no such curve, though single readings can be large or run the other way; also: potency is read from the fitted curve at half-maximal effect; the source files actives as falling curves though it sought activators and does not explain the sign; nearly all actives have a fitted effect of over 65% in size
#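 Purified B. subtilis ClpP, 10 microg/mL final in Tris/HCl pH8 with KCl, BSA, glycerol and Tween-20, cleaved an Abz/nitrotyrosine-quenched decapeptide. Fluorescence (ex 320, em 430) was read at 0 and 20 min at room temperature. Delta was normalized to 5.8 microM ADEP and DMSO/no-enzyme controls.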
# Numbers without * were called inactive; i = inactive; ? = inconclusive; . = not tested or not shown; ! = not active in a repeat; [ ] = remark or other dose. In the library only some 2.7% were active in any assay of this set; here they are far more common.
SMILES,RXFP1 ag,RXFP1 antag,gsp antag,pAkt inh,gsp ag,ClpP mod
COc1cccc(-c2nc3ccc(C(=O)NC(C)Cc4cccnc4)cc3o2)c1 (stereo not given),0.2%,-0.2,-12.9%,i,-19.1%,3.6%
Cn1c(CCN2CCOCC2)nc2cc(NS(=O)(=O)c3ccccc3)ccc21,2.6%,3.2,-0.7%,i,14.5%[15.4 µM],.
COc1ccccc1-c1cc(C(F)(F)F)n2ncc(S(=O)(=O)c3ccccc3)c2n1,-3.9%,10.1,-10.3%,i,-17.6%,28.2µM*
CC(C)CN(C(=O)CCC(=O)OCC(=O)c1ccc(F)c(F)c1)c1c(N)n(CC(C)C)c(=O)[nH]c1=O,3.0%,-3.4,5.7%,i,?,0.9%
C[C@@H]1CN([C@@H](C)CO)C(=O)c2cc(NS(=O)(=O)c3cccs3)ccc2O[C@H]1CN(C)Cc1ccc(C(F)(F)F)cc1,.,.,-17.1%,i,.,-1.2%
COc1cc2nc(N3CCCN(C)CC3)nc(NC3CCOCC3)c2cc1OC,.,.,.,.,.,4.0%
Cc1ccc(F)c(S(=O)(=O)NC(=O)C2(C)CCN2C(=O)c2ccc(C(F)(F)F)nc2C)c1 (stereo not given),.,.,.,i,.,1.3%
CCCc1cc(C(=O)NC2CCCCC2)no1,3.3%,8.1,4.7%,i,-20.8%,-1.4%
C=CCSc1nnc(-c2sc(-c3ccccc3)nc2C)n1C,5.2%,-1.8,-3.4%,.,3.8%,35.5µM*
CCCCOc1ccc(C(=O)NCc2cn3cccc(C)c3n2)cc1,3.1%,10.6,.,.,.,-25.8%
FCCCOc1ccc(-c2nccc(-c3ccc(Cl)cc3)n2)cc1,1.4%,-6.3,22.1%,i,40.4%,-8.0%
COc1ccc(CNC(=O)C2CCN(S(=O)(=O)c3ccc4c(c3)CC(C)N4C(C)=O)CC2)cc1 (stereo not given),-3.7%,-4.5,-12.8%,i,-12.3%,0.1%
CCOC(=O)N1CCN(C(=O)CSCC(=O)Nc2nc(-c3cccs3)cs2)CC1,-0.1%,-5.5,?,i,-12.9%,-1.8%
COc1ccc(NC(=O)c2ccc3c(=O)n(-c4ccc(OC)cc4OC)c(=S)[nH]c3c2)cc1,0.6%,-12.6,-90.3%,i,31.7%[15.4 µM],-0.3%
COc1ccc(-c2nnc(Nc3nc4c(OC)cccc4s3)o2)cc1,2.2%,-2.1,-22.2%,i,-4.9%,39.8µM*
COc1cc2cc(CN(CCCO)S(=O)(=O)c3ccccc3)c(=O)[nH]c2cc1OC,2.7%,12.6,-5.4%,i,-10.1%,12.6µM*
Cc1cc(C)n(-c2nc(C)c(C)c(=O)n2CC(=O)Nc2ccc(OC(F)(F)F)cc2)n1,0.8%,-1.2,.,.,.,2.7%
CCCc1ccc(OCc2ccc(C(=O)N3CCN(c4ccccn4)CC3)o2)c(OC)c1,-0.2%,-62.6*,?,i,-55.3%,-3.9%
CC(C)CC(C(=O)O)C(C)CC(=O)Nc1ccn(-c2ccccc2)n1 (stereo not given),-2.2%,4.8,2.3%,-108.5%*,-14.6%,1.5%
CC(C)Cn1c(N)c(C(=O)COC(=O)c2cc(C3CC3)nc3ccccc23)c(=O)n(C)c1=O,-0.5%,.,-21.0%,i,6.8%,25.1µM*
C[C@H](CO)N1C[C@H](C)[C@@H](CN(C)C(=O)Nc2ccccc2)Oc2ncc(-c3ccc(C#N)cc3)cc2C1=O,.,10.2,.,i,-31.0%,4.0%
Cc1ccc(C)c(NC(=O)Nc2nnc(N(CC(C)C)CC(C)C)s2)c1,2.2%,-8.2,.,.,.,1.9%
CCn1c(C)nc2cc(C(=O)OC(C(F)(F)C(F)F)C(F)(F)C(F)F)ccc21,-0.2%,-4.7,22.4µM*,i,10.8%,1.1%
COc1ccc2cc(-c3cc(C(=O)O)c4ccccc4n3)ccc2c1,13.9%,-3.6,-10.5%,i,?,25.1µM*
COc1ccc(-c2noc(CSc3nc(N)cc(=O)[nH]3)n2)cc1OC,0.2%,-22.7,.,.,.,-3.1%
SMILES,RXFP1 ag,RXFP1 antag,gsp antag,pAkt inh,gsp ag,ClpP mod
Cc1ccc(C(=O)Cn2nnc(-c3cccs3)n2)cc1,5.5%,4.4,50.1µM*,i,?,-1.0%
CCSc1nnc(-c2cnn(-c3ccccc3)c2-n2cccc2)n1C,-0.9%,-6.4,5.1%,-114.8%*,18.0%,-2.5%
CCOc1ccc(C(=O)N/N=C/c2ccc(-c3ccc(S(=O)(=O)Nc4ncccn4)cc3)o2)cc1,2.5%,-6.1,-7.9%,i,?,28.2µM*
COc1ccccc1CNC(=O)CCn1c(=O)c2ccccc2n(CC(=O)Nc2cc(Cl)ccc2C)c1=O,-0.8%,.,.,.,.,3.8%
CCN(CC)C(=O)CSc1nc(-c2ccco2)cc(C(F)(F)F)c1C#N,-1.6%,3.7,-5.8%,i,-0.6%,31.6µM*
C=CCn1c(=O)c2ccccc2n2c(Sc3nnnn3-c3ccccc3)nnc12,0.3%,-21.2,-2.0%,-109.9%*,8.0%,-27.1%
O=C(O)c1c(Cl)c(Cl)c(Cl)c(Cl)c1C(=O)N1CCCCCC1,-0.5%,8.1,-30.4%,i,32.2%[15.4 µM],31.6µM*
O=C(NNC(=O)C1CCN(S(=O)(=O)c2ccc(Cl)cc2)CC1)c1ccccc1O,-2.0%,.,-11.4%,i,-7.6%,4.0%
O=S(=O)(c1ccc(=S)[nH]c1)N1CCN(Cc2ccccc2)CC1,.,-66.3*,4.5%,i,-0.7%[15.4 µM],0.4%
O=C(Cn1nc(-c2ccccc2Cl)ccc1=O)Nc1ccc(Br)cc1,0.1%,-9.5,11.6%,i,2.2%[15.4 µM],.
CCOC(=O)c1ccc(NC(=O)c2nc(S(=O)(=O)Cc3ccccc3)ncc2Cl)cc1,1.2%,-61.8*!,-13.1%,i,-30.4%[15.4 µM],-0.1%
O=C(Nc1ccccc1C(=O)OCc1cc(=O)n2nc(C3CC3)sc2n1)c1cccc(Cl)c1,5.4%,-7.2,.,.,.,3.9%
COc1cc2nc(N3CCCN(C)CC3)nc(NC3CCN(C)C3)c2cc1OC (stereo not given),.,.,.,.,.,3.9%
CCOc1cc(C(=O)OC(C)C(=O)Nc2ccccc2OC)ccc1OCC(=O)N1CCOCC1 (stereo not given),.,-6.0,-23.8%,i,-0.7%,-4.6%
COc1ccc(CCNC(=O)C2CC(=O)N(CCc3ccccc3)C2)cc1OC (stereo not given),-1.4%,12.0,4.2%,i,18.3%,-2.0%
CCOC(=O)c1cc(-c2ccccc2)n(CCC(=O)Nc2ccc(Cl)c(C(F)(F)F)c2)c1C,-0.6%,?,.,.,.,-5.2%
N#CCc1ccc(Oc2ncccn2)cc1,-3.2%,-3.1,7.4%,i,-0.7%,-0.3%
CC(C)NCC(O)Cn1c2c(c3ccccc31)CCc1c-2cnn1-c1ccccc1 (stereo not given),-2.5%,?,2.0%,i,7.5%,8.91µM*
COc1ccc(/C=N/Nc2nnc(-c3ccccc3)c(=O)[nH]2)cc1,1.4%,-17.8,-9.3%,i,-16.3%,25.1µM*
CC(C)NCC(=O)NC12CC3CC(CC(C3)C1)C2,-0.1%,.,5.7%,i,-37.7%,15.8µM*
